Drawing on ChEMBL document CHEMBL3988442, “University of Dundee, Small-Polar-MMV Screening Library” (2021), this text covers Percent Effect for 40 molecules.

The species entered for the first test is Homo sapiens. Description: To identify inhibition of the IFN signalling (Jak-Stat) pathway via expression of an eGFP reporter gene under the control of an IFN-stimulated response element (ISRE) containing MxA promoter. Details: scale not given: direction of the effect not stated beside the values. The note with it: 30 µM. In kind it is functional.
As to `O=C1CN(Cc2nnc(-c3ccccc3Br)o2)CCN1`, the Percent Effect is -21.9%. Turning to `CC(C)c1nnc2n1CCN(C(=O)CN1CCc3sccc3C1)C2`, the Percent Effect stood at 0.728%.

Regarding `Cn1nccc1C1CCN(Cc2csc(-c3ncccn3)n2)CC1`, the Percent Effect is 13.2%.

In the case of `COCc1cnc2n1CCN(Cc1cccnc1)C2C` (configuration not stated), the Percent Effect was -15.6%. On to `Cc1ccccc1CS(=O)(=O)CC(=O)NC1CCCCNC1=O` (configuration not stated), for which the Percent Effect worked out at 11%. Consider `O=C(Nc1cccc(OCc2cccc(F)c2)c1)C1COCCO1` (configuration not stated), for which the Percent Effect amounted to 28%.

Consider `Cn1cnnc1C1CCCN(C(=O)NCc2cc[nH]n2)C1` (configuration not stated), for which the Percent Effect was 4.39%.

Regarding `CS(=O)(=O)NC1CCc2c(ccc(=O)n2CC2CC2)C1` (configuration not stated), the Percent Effect is -2.08%. On to `COc1ccc(Cl)cc1NCC(=O)NCCc1ccccn1`, for which the Percent Effect came to 20.4%. In the case of `CC(C)n1ccnc1CN1CCCN(C(=O)COC2CCCC2)CC1`, the Percent Effect amounted to 2.51%. As to `COc1cc(C(=O)N(C2CC2)C2CC(=O)NC2=O)ccc1C` (configuration not stated), the Percent Effect is 24.4%. Same read-out and setting: under `O=C(Nc1ccnc(OC2CCOC2)c1)C1CCC1` (configuration not stated) stands 5.01%. Regarding `Cc1ncccc1Oc1nccnc1C1CCN(C(C)C)CC1`, the Percent Effect was -0.668%. `Cc1cnn(CC2CCCN2C(=O)c2cn(-c3ccccc3)nc2C)c1` (configuration not stated): the Percent Effect was -0.766%. With `O=C(Cc1ccccn1)N1CCN(C(=O)c2cccc3[nH]ncc23)CC1`, the Percent Effect is 4.63%.

Consider `Cc1nc2n(n1)CC(NCc1cc(Cl)c3c(c1)OCCCO3)CC2` (configuration not stated), for which the Percent Effect came out at 6.53%. For the molecule `Cn1cnc2c1CCN(Cc1nc(Cc3ccccc3)no1)C2`, the Percent Effect is 1.02%. For the molecule `Cc1cnc(CN2CCOC(Cn3nc(C)nc3C)C2)cn1` (configuration not stated), the Percent Effect was -21.9%. For the molecule `CCN1CCC(c2nc3ccc(NC(C)C)cn3n2)CC1`, the Percent Effect was -12.5%. On the same count and under the same terms, under `NC(=O)N1CCC2(CCN(Cc3cccc(F)c3)CC2)CC1` stands 5.51%. Same read-out and setting: under `O=C(N[C@@H]1CCNC[C@H]1O)c1ccc(F)c(Cl)c1` stands -2.61%; under `Cc1cnn(CCCNC(=O)N2CCCCC(N3CCCC3)C2)c1` (configuration not stated), 8.88%.

For another test, the target named is T1, Tyrosyl-tRNA synthetase, putative (Trypanosoma cruzi (strain CL Brener)) (UniProt Q4DSP6).
T1 sequence (whole entry): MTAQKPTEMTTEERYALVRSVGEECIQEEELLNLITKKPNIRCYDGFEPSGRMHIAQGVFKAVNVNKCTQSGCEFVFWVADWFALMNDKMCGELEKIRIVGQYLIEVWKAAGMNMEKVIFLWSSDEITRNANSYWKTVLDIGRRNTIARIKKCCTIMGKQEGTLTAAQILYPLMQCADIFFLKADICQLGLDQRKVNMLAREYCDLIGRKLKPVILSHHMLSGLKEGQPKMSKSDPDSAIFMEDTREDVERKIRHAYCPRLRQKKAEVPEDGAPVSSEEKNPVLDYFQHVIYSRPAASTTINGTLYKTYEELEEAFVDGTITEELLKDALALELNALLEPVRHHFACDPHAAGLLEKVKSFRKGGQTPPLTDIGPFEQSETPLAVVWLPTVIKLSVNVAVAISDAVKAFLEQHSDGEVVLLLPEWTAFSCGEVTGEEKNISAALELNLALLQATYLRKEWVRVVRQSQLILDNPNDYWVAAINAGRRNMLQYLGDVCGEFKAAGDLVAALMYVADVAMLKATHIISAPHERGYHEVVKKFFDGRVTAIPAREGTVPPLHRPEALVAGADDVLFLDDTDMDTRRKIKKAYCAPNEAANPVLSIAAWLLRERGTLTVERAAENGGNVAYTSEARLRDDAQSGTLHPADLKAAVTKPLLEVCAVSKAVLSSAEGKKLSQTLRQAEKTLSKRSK
The test can be described thus: Trypanosoma cruzi tyrosyl tRNA synthetase (TcYRS) _High Tyrosine SOP. The note with it: 30 µM. Also on record: scale not given: in the data most compounds retested in dose-response had high values. It counts as functional.
`CC(C)(C)c1n[nH]c(C2CN(C(=O)c3cc(Cl)c[nH]3)CCO2)n1` (configuration not stated): the Percent Effect came to 2.13%. For `Cc1nn(CC(C)C)c(N(C)C)c1CNCc1cc2ccccc2[nH]1`, the Percent Effect worked out at 13.3%. As for `Cc1ccc(CN2C[C@@H]3COC[C@H](NS(C)(=O)=O)[C@@H]3C2)o1`, the Percent Effect was 4.17%. On the same count and under the same terms, under `CC(=O)Nc1nc(C2CCN(C(C)=O)CC2)cs1` stands 6.38%; under `COCC(=O)N1Cc2cn(C)nc2C(COc2cccnc2)C1` (configuration not stated), 1.06%; under `O=C(COCc1nc(-c2ccncc2)no1)N1CCCC1`, 5.38%. Same read-out and setting: for `CCOC(=O)c1sc(NC(=O)CN(C)S(C)(=O)=O)c(C#N)c1C` the value was 3.17%; for `Cc1ccc([C@]2(O)CC[C@H]3CN(Cc4cc(C)c(O)c(C)c4)C[C@H]32)nc1`, 0%; for `O=C(C1=CCCC1)N1CCO[C@H]2[C@@H](OCC3CC3)CC[C@@H]21`, 5.21%. For `Cc1nc(C)n(CC2CCCN2CC(=O)NCc2ccco2)n1` (configuration not stated), the Percent Effect turned out to be 1.07%. Consider `CCOC(=O)NC(C(=O)NCc1ccc(N2CCCCC2)nc1)C(C)C` (configuration not stated), for which the Percent Effect stood at 3.45%. In the case of `Cc1cc(NC(=O)c2nc(N3CCCC3)ncc2Cl)nc(C(C)C)n1`, the Percent Effect turned out to be 9.9%.

Regarding `CC(C)c1nc(C(=O)N2CCOCC2CC(=O)c2ccco2)c[nH]1` (configuration not stated), the Percent Effect amounted to 5.32%. Regarding `OC1CCN(Cc2c(C3CCCNC3)[nH]c3ncccc23)CC1` (configuration not stated), the Percent Effect was -5.38%. For the molecule `CS(=O)(=O)CCC(=O)Nc1cnn(-c2ccccc2Cl)c1`, the Percent Effect turned out to be 7.92%. With `CC(C)CN1CCN(Cc2nc3ccccc3[nH]2)[C@H]2CS(=O)(=O)C[C@H]21`, the Percent Effect is 14%. In the case of `O=C(Cn1cnc(NC(=O)CC2CCCC2)n1)NCc1ccccc1`, the Percent Effect stood at 6.37%.

For the molecule `CN(Cc1ccco1)C(=O)[C@H]1CSCN1C(=O)OC(C)(C)C`, the Percent Effect was 4.43%. Consider `O=C1CN(Cc2nnc(-c3ccccc3Br)o2)CCN1`, for which the Percent Effect was 1.05%.

As for `CC(C)c1nnc2n1CCN(C(=O)CN1CCc3sccc3C1)C2`, the Percent Effect was determined as 3.43%. As to `Cn1nccc1C1CCN(Cc2csc(-c3ncccn3)n2)CC1`, the Percent Effect was 11.9%.

Turning to `COCc1cnc2n1CCN(Cc1cccnc1)C2C` (configuration not stated), the Percent Effect was determined as 2.08%. In the case of `Cc1ccccc1CS(=O)(=O)CC(=O)NC1CCCCNC1=O` (configuration not stated), the Percent Effect is 4.85%. As to `O=C(Nc1cccc(OCc2cccc(F)c2)c1)C1COCCO1` (configuration not stated), the Percent Effect was -8.2%.

Take `Cn1cnnc1C1CCCN(C(=O)NCc2cc[nH]n2)C1` (configuration not stated): the Percent Effect amounted to 6.4%. Consider `CS(=O)(=O)NC1CCc2c(ccc(=O)n2CC2CC2)C1` (configuration not stated), for which the Percent Effect turned out to be 6.38%. On to `COc1ccc(Cl)cc1NCC(=O)NCCc1ccccn1`, for which the Percent Effect was 0.493%. In the case of `CC(C)n1ccnc1CN1CCCN(C(=O)COC2CCCC2)CC1`, the Percent Effect is -1.04%. As for `COc1cc(C(=O)N(C2CC2)C2CC(=O)NC2=O)ccc1C` (configuration not stated), the Percent Effect came to 4.43%. The same measure, in the same setting: for `O=C(Nc1ccnc(OC2CCOC2)c1)C1CCC1` (configuration not stated) the value was -2.1%. Same read-out and setting: under `Cc1ncccc1Oc1nccnc1C1CCN(C(C)C)CC1` stands -31.2%. Still for that read-out and setting: under `Cc1cnn(CC2CCCN2C(=O)c2cn(-c3ccccc3)nc2C)c1` (configuration not stated) stands 7.39%.

In the case of `O=C(Cc1ccccn1)N1CCN(C(=O)c2cccc3[nH]ncc23)CC1`, the Percent Effect came out at 5.21%. Turning to `Cc1nc2n(n1)CC(NCc1cc(Cl)c3c(c1)OCCCO3)CC2` (configuration not stated), the Percent Effect was 6.4%. As to `Cn1cnc2c1CCN(Cc1nc(Cc3ccccc3)no1)C2`, the Percent Effect worked out at 11.3%.

`Cc1cnc(CN2CCOC(Cn3nc(C)nc3C)C2)cn1` (configuration not stated): the Percent Effect came to 6.4%. Take `CCN1CCC(c2nc3ccc(NC(C)C)cn3n2)CC1`: the Percent Effect is 5.94%.

On to `NC(=O)N1CCC2(CCN(Cc3cccc(F)c3)CC2)CC1`, for which the Percent Effect is 5.38%. With `O=C(N[C@@H]1CCNC[C@H]1O)c1ccc(F)c(Cl)c1`, the Percent Effect turned out to be 3.7%. Still for that read-out and setting: under `Cc1cnn(CCCNC(=O)N2CCCCC(N3CCCC3)C2)c1` (configuration not stated) stands 8.33%.
